Screening data from PubChem BioAssay.
PLC-beta3 inh: blocks human PLC-beta3 enzyme activity | inhibition, % at 12.2 µM | actives 0.18% (n = 370,000) | Purified PLC-beta3, fluorogenic substrate, fluorescence; in the data active = inhibition above about 11%;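 also: 0% = median of compound wells on plate and 100% = full blocker control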
Rce1 inhib: inhibitors of yeast Ras-converting enzyme. yeast membranes, quenched prenylated peptide cleavage fluorescence. calls only. actives 0.27% (n = 290,000). AID 2563;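 active = fall in fluorescence gain of 50% or more versus controls, with final raw signal at or below 3038400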;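 also: plate controls were neutral control wells for no effect and wells lacking membranes for full effect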
ADAM10 inh: inhibitors of human ADAM10; O14672; recombinant ADAM10, EDANS/DABCYL FRET peptide cleavage, 3 h; inhibition, % at 7 µM; actives 0.62% (n = 370,000); AID 720582;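 active = inhibition above a per-campaign cutoff equal to the mean of compounds falling between control-based bounds plus 3 SD, cut at about 20% in these data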;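 also: 0% = DMSO wells while the 100% control is not disclosed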
ADAM17 inh: inhibitors of human ADAM17 | recombinant ADAM17, EDANS/DABCYL FRET peptide cleavage | actives 0.83% (n = 370,000) | P78536 | inhibition, % at 6.95 µM;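 active = inhibition above the mean of compounds lying between control limits plus 3 SD, set per campaign, cut at about 8.5% in these data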;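 also: 0% = DMSO-only wells as the low control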
PLCg1 inh: PLC-gamma1 (human) inhibition, primary screen | purified PLC-gamma1, fluorogenic substrate, fluorescence | actives 0.84% (n = 370,000) | AID 720700 | P19174 | inhibition, % at 12.2 µM
PLCgamma1 ctr: PLC-gamma1 inhibition, counter-screen for PLC-beta3 hits; purified PLC-gamma1, fluorogenic substrate, fluorescence; actives 3.1% (n = 3,300); shares compounds with PLCg1 inh; AID 743258; inhibition, % at 12.3 µM
PLCbeta3 conf: confirmation of human PLC-beta3 inhibitors | actives 1% (n = 3,300) | shares compounds with PLCg1 inh | purified PLC-beta3, fluorogenic substrate fluorescence | inhibition, % at 12.3 µM; in the data active = inhibition above about 11%
Numbers without * were called inactive. The list is not random: actives were taken first. Their share in the collection is about 2.1%. Rule as the data show it, unless noted: active = inhibition above about 9.5%; inactive = the rest.

Results for O=C1C=C(c2ccccc2)C(c2ccccc2)C1 (stereo unspecified) ?
PLC-beta3 inh: -6; ADAM10 inh: -11; ADAM17 inh: -1; PLCg1 inh: 0

What do the screens show for `CCCN1Cc2cc(OC)ccc2-c2ccccc2S1(=O)=O`?
PLC-beta3 inh: 0; ADAM10 inh: -13; ADAM17 inh: -2; PLCg1 inh: 0

How did O=C(CCCCCNC(=O)N1CCn2c1nc1ccccc12)NCc1ccc(F)cc1 do in these assays?
PLC-beta3 inh: 0; Rce1 inhib: inactive; ADAM10 inh: 2; ADAM17 inh: 3; PLCg1 inh: 11*; PLCgamma1 ctr: -5; PLCbeta3 conf: -4

What do the screens show for `CCN1CCN(CCc2nc3cc([N+](=O)[O-])ccc3n2C)CC1`?
PLC-beta3 inh: -3; Rce1 inhib: inactive; ADAM10 inh: 14; ADAM17 inh: 1; PLCg1 inh: 12*; PLCgamma1 ctr: -1; PLCbeta3 conf: 2

What do the screens show for `Cn1c(=O)[nH]c(=O)c2c1nc(N1CCCCCC1)n2CCOc1ccccc1`?
PLC-beta3 inh: -8; Rce1 inhib: inactive; ADAM10 inh: -8; ADAM17 inh: 0; PLCg1 inh: 11*; PLCgamma1 ctr: -4; PLCbeta3 conf: -1

Results for COc1ccc(NC(=O)CSc2nnc(-c3ccccc3)n2Cc2ccco2)c(OC)c1 ?
PLC-beta3 inh: 11*; Rce1 inhib: inactive; ADAM10 inh: 12; ADAM17 inh: 9; PLCg1 inh: 5; PLCgamma1 ctr: 1; PLCbeta3 conf: 1

How did CCOC(=O)c1c(C)[nH]c(C(=O)COC(=O)c2oc3ccc(OC)cc3c2C)c1C do in these assays?
PLC-beta3 inh: -2; Rce1 inhib: inactive; ADAM10 inh: -10; ADAM17 inh: -4; PLCg1 inh: -2

What do the screens show for `COC(=O)C1=C(C)NC(=O)NC1c1ccccc1Cl` (stereo unspecified)?
PLC-beta3 inh: 6; Rce1 inhib: inactive; ADAM10 inh: 12; ADAM17 inh: -1; PLCg1 inh: 11*; PLCgamma1 ctr: -7; PLCbeta3 conf: -1

What do the screens show for `CCOc1ccc(C(=O)N(CN2CCCC2=O)c2ccccc2)cc1`?
PLC-beta3 inh: 2; Rce1 inhib: inactive; ADAM10 inh: 13; ADAM17 inh: 1; PLCg1 inh: 9.9*; PLCgamma1 ctr: -1; PLCbeta3 conf: -1

How did CCOC(=O)c1c(C)[nH]c(C(=O)COC(=O)c2oc3ccccc3c2C)c1C do in these assays?
PLC-beta3 inh: 4; Rce1 inhib: inactive; ADAM10 inh: 0; ADAM17 inh: 2; PLCg1 inh: 10*; PLCgamma1 ctr: -5; PLCbeta3 conf: -4

Results for CCOc1ccc(S(=O)(=O)Nc2cccc(Cl)c2)cc1 ?
PLC-beta3 inh: -2; Rce1 inhib: inactive; ADAM10 inh: 8; ADAM17 inh: 2; PLCg1 inh: 0

Results for CC(=O)Nc1ccc(NC(=O)CSc2nc(N)c(NC(=O)c3ccco3)c(=O)[nH]2)cc1 ?
PLC-beta3 inh: -4; Rce1 inhib: inactive; ADAM10 inh: 1; ADAM17 inh: -2; PLCg1 inh: 12*; PLCgamma1 ctr: -2; PLCbeta3 conf: 3

How did O=C(Nc1cccc(C(F)(F)F)c1)NC1CCCCC1 do in these assays?
PLC-beta3 inh: 6; Rce1 inhib: inactive; ADAM10 inh: 5; ADAM17 inh: 4; PLCg1 inh: 4

Results for COC(=O)C(C)Oc1ccc(-c2nccc(-c3ccccn3)n2)cc1 (stereo unspecified) ?
PLC-beta3 inh: -11; Rce1 inhib: inactive; ADAM10 inh: 0; ADAM17 inh: 1; PLCg1 inh: -2

How did Nc1cc(-c2ccc(Cl)cc2)nn1S(=O)(=O)c1cccc2nsnc12 do in these assays?
PLC-beta3 inh: 5; Rce1 inhib: inactive; ADAM10 inh: 1; ADAM17 inh: 6; PLCg1 inh: 2

What do the screens show for `COC(CNC(=O)[C@H](Cc1ccccc1)NC1(C(=O)NC2CCCCC2)CCCC1)OC`?
PLC-beta3 inh: 10; ADAM10 inh: 3; ADAM17 inh: 2; PLCg1 inh: 9.8*; PLCgamma1 ctr: -1; PLCbeta3 conf: 0

Results for CCOC(=O)c1c(NC(=O)CSc2nc3cc(Cl)ccc3c(=O)n2Cc2ccco2)sc(C(=O)N(C)C)c1C ?
PLC-beta3 inh: -4; Rce1 inhib: inactive; ADAM10 inh: 10; ADAM17 inh: 2; PLCg1 inh: -2

How did CC1CCN(C(=O)CSc2nc3ncccc3[nH]2)CC1 do in these assays?
PLC-beta3 inh: 3; Rce1 inhib: inactive; ADAM10 inh: 1; ADAM17 inh: 2; PLCg1 inh: 0

How did C=COc1ccc(N2C(=O)c3ccccc3OC2C)cc1 (stereo unspecified) do in these assays?
PLC-beta3 inh: -1; Rce1 inhib: inactive; ADAM10 inh: 4; ADAM17 inh: 6; PLCg1 inh: 14*; PLCgamma1 ctr: -3; PLCbeta3 conf: -1

Results for COC(=O)C(Cc1c[nH]c2ccccc12)NC(C)=O (stereo unspecified) ?
PLC-beta3 inh: 2; Rce1 inhib: inactive; ADAM10 inh: 0; ADAM17 inh: -2; PLCg1 inh: 5

How did CC1CCN(C(=O)c2[nH]c(C(F)(F)F)nc2-c2ccccc2)CC1 do in these assays?
PLC-beta3 inh: -3; ADAM10 inh: -7; ADAM17 inh: -3; PLCg1 inh: -1

How did CCOC(=O)C1CCC(=O)N1Cc1c[nH]c2ccccc12 (stereo unspecified) do in these assays?
PLC-beta3 inh: 1; ADAM10 inh: -1; ADAM17 inh: -3; PLCg1 inh: 2

What do the screens show for `Cn1c(Cc2ccc3c(c2)OCO3)nnc1SCC(=O)NC1CCCC1`?
PLC-beta3 inh: -3; Rce1 inhib: inactive; ADAM10 inh: -8; ADAM17 inh: -2; PLCg1 inh: 3

Results for CCCCCn1c(C(Cc2ccccc2)NC(=O)COC)nc2ccccc21 (stereo unspecified) ?
PLC-beta3 inh: 2; Rce1 inhib: inactive; ADAM10 inh: -7; ADAM17 inh: -1; PLCg1 inh: 1

What do the screens show for `NC(c1csc(Nc2ncccn2)n1)c1ccccc1Cl` (stereo unspecified)?
PLC-beta3 inh: 11; ADAM10 inh: 0; ADAM17 inh: 3; PLCg1 inh: 12*; PLCgamma1 ctr: -8; PLCbeta3 conf: 0

How did O=C(NC1CCCC1)C(c1cccnc1)N(C(=O)c1csnn1)c1ccc(F)cc1 (stereo unspecified) do in these assays?
PLC-beta3 inh: -5; Rce1 inhib: inactive; ADAM10 inh: -21; ADAM17 inh: -3; PLCg1 inh: 9.7*; PLCgamma1 ctr: -1; PLCbeta3 conf: 5

Results for COc1ccc(CN2CCN(c3ccccn3)CC2)c(OC)c1 ?
PLC-beta3 inh: 3; Rce1 inhib: inactive; ADAM10 inh: 11; ADAM17 inh: 4; PLCg1 inh: 10*; PLCgamma1 ctr: -8; PLCbeta3 conf: 0
